CYP2C19 inhib = human CYP2C19 inhibition. CYP2C19 Supersomes, luciferin-H EGE luminescence, 30 min. AID 778. inhibition, % at 5 µM. 96,000 compounds, 21% hits. P33261;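 active means CYP2C19 inhibition above a set limit at 5 µM in the primary screen, cut at about 50% in these data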;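 further: plate controls were negative control wells for no effect and 2.5 mM tranylcypromine positive control for full effect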
Target sequence (P33261 whole entry, looked up): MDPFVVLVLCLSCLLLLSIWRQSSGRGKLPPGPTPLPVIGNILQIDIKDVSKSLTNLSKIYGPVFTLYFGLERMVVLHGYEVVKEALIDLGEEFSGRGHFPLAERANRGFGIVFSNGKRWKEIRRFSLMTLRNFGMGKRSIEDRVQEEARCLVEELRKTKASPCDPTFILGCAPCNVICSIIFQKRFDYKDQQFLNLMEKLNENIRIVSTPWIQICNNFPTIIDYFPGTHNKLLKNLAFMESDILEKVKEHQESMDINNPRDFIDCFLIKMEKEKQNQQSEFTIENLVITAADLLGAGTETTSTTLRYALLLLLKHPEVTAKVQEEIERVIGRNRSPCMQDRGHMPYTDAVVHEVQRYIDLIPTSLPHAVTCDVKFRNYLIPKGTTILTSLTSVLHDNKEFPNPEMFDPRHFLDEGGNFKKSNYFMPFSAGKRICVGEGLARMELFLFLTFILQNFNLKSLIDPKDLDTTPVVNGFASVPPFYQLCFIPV
CYP2C9 act = activators of human CYP2C9. recombinant CYP2C9, luciferin-H conversion, luminescence; stronger effect = higher value; factor 1 = untreated enzyme, 0 = blocked. activation factor at 5 µM. 96,000 compounds, 1.4% hits. AID 1024;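 active means activation factor of 2 or more for CYP2C9 at a 5 µM dose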;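 further: 0 = sulfaphenazole-blocked wells and 1 = vehicle-only wells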
CYP2C19 act = cytochrome P450 2C19 (human) activation. P33261. recombinant CYP2C19, luciferin-H EGE luminescence; stronger effect = higher value; 0 = fully inhibited enzyme, 1 = untreated enzyme. activation factor at 5 µM. 96,000 tested, under 10 active;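 active means activation factor of at least 2 at 5 µM in the primary screen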;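 further: 0 = wells with 2.5 mM tranylcypromine and 1 = vehicle-only wells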
CYP2C9 inh = blocks human cytochrome P450 2C9; P11712; CYP2C9 Supersomes, luciferin-H conversion, luminescence; inhibition, % at 5 µM; 96,000 compounds, 20% hits; AID 777;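 active means blocking of liver enzyme CYP2C9 beyond about 50% at 5 µM, limit read from the data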
PostGolgi ctrl = yeast control strain growth, post-Golgi counter-screen. efflux-deficient yeast background strain, growth absorbance A615, 16 h. inhibition, % at 10 µM. 98,000 compounds, 5% hits
PostGolgi yeast = growth inhibition of a yeast mutant, post-Golgi transport screen; post-Golgi transport phenotypic cell assay; 98,000 compounds, 0.9% hits; inhibition, % at 10 µM;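 further: yeast cells grown in 1536-well plates; yeast grown about 18 h at 30C before absorbance read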
* marks the source's active call; other numbers are inactive results; . = not tested or not shown. Most compounds without a hit are left out; they make up all but 32% or so of the library. Unless noted, no stated cut-off is given here; in the data, active means inhibition above about 30%; inactive means the rest.

SMILES | CYP2C19 inhib | CYP2C9 act | CYP2C19 act | CYP2C9 inh | PostGolgi ctrl | PostGolgi yeast
O=C1C(=O)N(CCOCCO)C(c2ccccn2)/C1=C(\O)c1ccccc1 (centres undefined) | -13.5 | 1.1 | 1.1 | -6.2 | 1.0 | 4.3
CCOC(=O)c1ccccc1NC(=O)CC(C)CC(=O)O (centres undefined) | 13.4 | 1.1 | 0.9 | -12.8 | 7.5 | 5.6
CC(=O)c1ccc(N2CCN(C(=O)c3ccc(OCc4c(C)noc4C)cc3)CC2)cc1 | -1.2 | 0.6 | 1 | 40.9 | 5.2 | 5.3
COC(=O)c1[nH]c2ccccc2c1NC(=O)CN1CCN(C/C=C/c2ccccc2)CC1 | 73.8* | 0.1 | 0.3 | 86.1* | -4.1 | -1.3
CCOC(=O)c1ccccc1NC(=O)/C=C/c1cc(OC)c(OC)c(OC)c1 | -7.1 | 1.1 | 1.1 | -11.6 | 0.0 | 2.8
CCCn1c(SCC(=O)c2cc(OC)ccc2OC)nnc1-c1ccco1 | 97.2* | 0.5 | 0 | 46.3 | 3.0 | 0.3
O=C(NCCO)c1ccccc1O | -3.3 | 1.1 | 1 | -10.4 | 5.0 | 23.1
Cn1c(=O)n(Cc2ccccc2F)c(=O)c2c1nc1n2CCCN1CCc1ccccc1 | 33.1 | 0.8 | 0.7 | 16.7 | -1.9 | 15.8
Cc1ccccc1OCC(=O)Nc1cccc(NC(=O)c2ccco2)c1 | 71.8* | 0.8 | 0.3 | 19.3 | -1.6 | -0.6
COCCn1nnnc1C(c1cccs1)N1CCN(c2nc3ccccc3s2)CC1 (centres undefined) | 82.3* | 0.1 | 0.2 | 89.2* | 15.9 | -1.5
CCN(CC)c1ccc2cc(C(=O)Nc3ccccn3)c(=O)oc2c1 | 45.3 | 0.4 | 0.5 | 56.7* | 3.5 | -10.9
Cc1ccc(C(=O)CSc2nc(C)cc(C)c2C(N)=O)cc1 | 76.6* | 0.4 | 0.2 | 60.4* | 3.7 | 3.9
CCOC(=O)c1oc2ccccc2c1CSc1nnnn1-c1ccc(C)cc1 | . | . | . | . | 17.2 | -3.1
Cc1cccc(OCC(=O)N/N=C/c2cn[nH]c2-c2ccc(Cl)c(Cl)c2)c1 | 22.5 | 0.4 | 0.8 | 56.6* | 37.7* | -5.4
COc1ccccc1S(=O)Cc1ccc(C(=O)NCCc2ccc(Cl)cc2)o1 (centres undefined) | 62.3* | 0.4 | 0.4 | 64.8* | 9.6 | -9.4
Cc1cc(C(=O)COC(=O)c2n[nH]c3ccccc23)c(C)n1C | 42.9 | 1.6 | 0.6 | -62.7 | 5.3 | -0.9
Cc1ccc(C)c(S(=O)(=O)C(C#N)c2nc3ccccc3nc2N2CC(C)OC(C)C2)c1 (centres undefined) | 51.9* | 0 | 0.5 | 98.7* | 10.7 | -2.1
COc1cc(/C=N/NC(=O)CCc2c(C)n[nH]c2C)ccc1O | 7.8 | 0.7 | 0.9 | 30.3 | 5.0 | -1.1
COc1ccc(N=c2oc3cc(O)ccc3cc2C(=O)NCC2CCCO2)cc1 (centres undefined) | 14.2 | 0.5 | 0.9 | 52.0* | -1.5 | 0.7
O=C(Nc1cccc2cccnc12)c1ccc(Br)o1 | 15.0 | 2.2* | 0.8 | -119.2 | 15.9 | 16.5
COc1ccc(-c2[nH]ncc2-c2ccc3c(c2)OCCO3)c(O)c1 | 61.3* | 0.3 | 0.4 | 66.5* | 2.9 | 12.8
CN1CCN(P(=O)(c2ccccc2)c2nc3ccccc3s2)CC1 (centres undefined) | 11.2 | 1 | 0.9 | 1.0 | 4.7 | 15.2
CC(Nc1ccccc1)C(=O)Nc1ccc(F)cc1 (centres undefined) | 34.6 | 0.7 | 0.7 | 27.0 | 3.8 | -1.6
C=CCNc1nc(-c2ccc(Cl)cc2)cs1 | 32.4 | 1 | 0.7 | 1.0 | 18.2 | 8.0
c1ccc(-n2ncc3c(NCc4ccco4)ncnc32)cc1 | 50.1* | 0.4 | 0.5 | 58.9* | 1.0 | -5.6
SMILES | CYP2C19 inhib | CYP2C9 act | CYP2C19 act | CYP2C9 inh | PostGolgi ctrl | PostGolgi yeast
COc1cccc(-c2nc(N3CC(C)CC(C)C3)c3ccccc3n2)c1O (centres undefined) | 3.1 | 0.7 | 1 | 31.7 | 74.7* | 0.6
O=C(Oc1ccc(/C=N/Nc2ccccc2)cc1)c1ccccc1 | 10.5 | 0.8 | 0.9 | 21.6 | 5.4 | -0.2
CCOc1cccc(C(=O)N(Cc2ccc(F)cc2)C2CCS(=O)(=O)C2)c1 (centres undefined) | 50.7* | 0.7 | 0.5 | 30.1 | 1.2 | -2.3
Cn1cc(Cl)c(-c2nc3ccccc3[nH]2)n1 | 62.3* | 0.7 | 0.4 | 31.6 | 4.5 | -8.5
Cc1cc(NC(=O)Cn2nnc3sc4c(c3c2=O)CCCC4)no1 | 5.8 | 0.8 | 0.9 | 20.8 | -2.7 | 0.3
CCC(=O)N1CCN(c2ccc(NC(=O)c3cccs3)cc2)CC1 | -11.6 | 1 | 1.1 | 4.5 | 4.2 | -17.1
O=C(NCCCn1ccnc1)c1cc(-c2ccc(Cl)cc2)nc2ccccc12 | 89.9* | 0 | 0.1 | 98.3* | 3.1 | 0.5
COc1ccc(-c2cc(-c3ccccc3O)[nH]n2)cc1OC | 42.6 | 0.8 | 0.6 | 23.1 | 11.3 | 1.8
CCn1c(=O)cc(SCC(=O)N2CCOCC2)c2ccccc21 | -8.8 | 2.1* | 1.1 | -106.9 | 2.9 | -2.7
Cc1cc(=O)n2c3c(sc2n1)C(=O)N(Cc1ccccc1)C3=O | -0.6 | 1 | 1 | -1.3 | 19.3 | 3.1
Cc1ccc(C(=O)Nc2ccncc2)o1 | 73.2* | 0.6 | 0.3 | 38.4 | 1.6 | 2.6
CCCOc1ccc(C(=O)CCC(=O)OCC(=O)Nc2cc(C)on2)cc1 | 1.4 | 1 | 1 | -1.5 | -5.1 | 22.2
Cc1cc(=O)oc2cc(OC(C)C(=O)Nc3nccs3)ccc12 (centres undefined) | 81.0* | 0.2 | 0.2 | 79.8* | 0.6 | 28.3
COc1cnc(-c2ccccn2)nc1Oc1ccc(Cl)c2ccccc12 | 38.4 | 1.1 | 0.6 | -7.2 | 62.8* | 24.2
Cc1cccc(-c2nc(CSCC(=O)N3CCN(c4ccccn4)CC3)c(C)o2)c1 | 16.5 | 0.7 | 0.8 | 32.3 | 5.8 | 3.3
O=C(NCCc1ccc(Cl)cc1)C1CCC(=O)N1Cc1ccc(F)cc1 (centres undefined) | 72.7* | 0.3 | 0.3 | 66.1* | -0.6 | 0.2
Cc1c2cnn(CC(=O)O)c(=O)c2c(C)n1Cc1ccccc1 | 3.0 | 0.9 | 1 | 6.6 | 1.9 | -3.8
COc1ccc(N/C(N)=N/c2nc(CSc3ccc(Cl)cc3)cc(=O)[nH]2)cc1 | 66.1* | 0.5 | 0.3 | 49.0 | -0.1 | 0.2
O=C(CSc1nnc(-c2ccc(OC(F)F)cc2)o1)NCc1cccs1 | 64.3* | 0.7 | 0.4 | 33.8 | 19.4 | -13.8
c1ccc2[nH]c(CSc3nc4ccccc4o3)nc2c1 | 100.3* | 0.3 | 0 | 69.5* | 15.4 | 6.7
CCOc1ccc(S(=O)(=O)NCCCN2CCOCC2)cc1 | 0.8 | 1.2 | 1 | -23.9 | 14.7 | -2.0
CC(C)C(=O)Nc1ccccc1C(=O)N/N=C/c1ccc([N+](=O)[O-])cc1 | 24.1 | 0.8 | 0.8 | 24.7 | 1.8 | 4.7
COc1ccc(F)cc1S(=O)(=O)NC(Cc1ccccc1)C(N)=O (centres undefined) | 26.2 | 1.1 | 0.7 | -6.3 | 6.7 | -0.2
COC(=O)Cn1c(CN2CCOCC2)nc2c1c(=O)[nH]c(=O)n2C | -15.3 | 1.2 | 1.2 | -17.6 | 5.2 | 3.8
c1ccc2oc(SCc3nc4ccccc4s3)nc2c1 | 13.6 | 1.1 | 0.9 | -6.9 | -2.5 | 14.9

Source: PubChem BioAssay
